Common to all, as to experiment: Primary qHTS to identify gynecologic anti-cancer compounds using libraries of approved drugs and bioactive compounds (AID 1345084); also: nearly all actives have a fitted effect of over 55% in size
What all share (settings): Gynecologic cancer cell panel viability, ATPlite luminescence, 48 h; series mostly up to 57.5 µM
On the technique in general: In qHTS, concentration-response curves come from the screen itself.

Test [1] relates to SKOV3. An outline of the steps:
(§1)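 Luminescence from the ATPlite ATP-monitoring reagent indicates viable cell number; lower signal means cytotoxicity. Cells received compound 16 h after seeding and were exposed for 48 h across five concentrations.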

For test [2], the system named is Tov-21-G. An outline of the steps:
as §1

The subject of test [3] is Tov112D. An outline of the steps: as §1

Results filed as inconclusive are left out. Unmarked numbers belong to inactive results. Activity calls are given as the source filed them. Calls follow the shape of the dose curve; as a rule, active = well fitted cell-killing curve with a large enough effect; inconclusive = small, poorly fitted or top-dose-only effect, or effect the other way; inactive = flat fitted curve, though single readings scatter.

32 compounds from PubChem BioAssay (NCATS) can be followed below.
% is scaled to controls: 0 for no effect and ±100 for the full control effect; potency is read from the fitted curve at half-maximal effect.

Take `O=C([C@@H]1CCCN(c2ccc3[nH]c(C4(n5cc(Cl)cn5)CC4)nc3n2)C1)N1CCCC1`: the Potency result in test [1], in test [2] and in test [3] was “inactive” throughout.

With `CC(=O)c1ccc2c(c1)[C@H](NC(=O)c1ccc(F)c(Cl)c1)[C@H](O)C(C)(C)O2`, the Potency result in test [1], in test [2] and in test [3] was “inactive” each time.

On to `N#Cc1ccc(N2N=C3c4ccc(C(=O)O)cc4CC[C@@H]3[C@@H]2C2CCCC2)cc1Cl`, for which the Potency entry in test [1], in test [2] and in test [3] was “inactive” throughout.

As to `C=C1CCC[C@]2(C)CC/C(=C(/CO)C(=O)OC)C[C@@H]12`, the Potency result in test [1], in test [2] and in test [3] was “inactive” in each case.

With `CCCc1cc2c(N3CCN(C4=NCC(C)(C)S4)CC3)ncnc2s1`, the Potency in test [1] was 25.1 µM (active). The Potency entry in test [2] and in test [3] was “inactive” in each case.

Consider `COC1C(OC(=O)/C=C/C=C/C=C/C=C/C(=O)O)CCC2(CO2)C1C1(C)OC1CC=C(C)C` (stereo unspecified), for which the Potency entry in test [1], in test [2] and in test [3] was “inactive” each time.

In the case of `CC(=O)OC1C(O)CC2(C)C(CCC3(C)C2CC=C2C4C5(CCC(CO[C@@H]6O[C@H](CO)[C@@H](O)[C@H](O)[C@H]6O)(OC5=O)C4(C)O)C(O)CC23C)C1(C)C` (stereo partly specified), the Potency entry in test [1], in test [2] and in test [3] was “inactive” throughout.

Regarding `CCCC(CCC)C(=O)NCc1ccc2c(cnn2-c2ccccc2OC)c1`, the Potency entry in test [1], in test [2] and in test [3] was “inactive” in each case.

Consider `O=C(NCC1(c2nc(-c3ccccc3)cs2)CCOCC1)c1cccc(-c2noc(C(F)(F)F)n2)c1`, for which the Potency result in test [1], in test [2] and in test [3] was “inactive” in each case.

`C/C=C/C=C/c1cc2c(C=O)c(O)c(CC=C(C)C)cc2o1`: the Potency entry in test [1], in test [2] and in test [3] was “inactive” in each case.

Regarding `COc1cc(C(N)=O)nc(-c2ccccn2)c1O`, the Potency result in test [1], in test [2] and in test [3] was “inactive” each time.

Consider `O=C(Nc1ccccc1C(=O)NC1CCCCNC1=O)c1cc2ccccc2s1` (stereo unspecified), for which the Potency result in test [1], in test [2] and in test [3] was “inactive” each time.

As to `C=C1CCN([C@H](C)[C@](O)(Cn2cncn2)c2ccc(F)cc2F)CC1`, the Potency entry in test [1], in test [2] and in test [3] was “inactive” in each case.

As for `CCCc1cc(C)n(C)c(=O)c1CN(C)C(=O)c1cc(-c2ccc(N3CCN(C(C)C)CC3)nc2)cc2c1cnn2C(C)C`, the Potency entry in test [1], in test [2] and in test [3] was “inactive” in each case.

Consider `CCNC1(C(N)=O)CCN(c2ncnc3c2nc(-c2ccccc2Cl)n3-c2ccc(Cl)cc2)CC1`, for which the Potency result in test [1], in test [2] and in test [3] was “inactive” in each case.

As for `O=C(O)C1=CO[C@@H](O[C@@H]2O[C@H](CO)[C@@H](O)[C@H](O)[C@H]2O)[C@@H]2C(CO)=CC[C@H]12`, the Potency entry in test [1], in test [2] and in test [3] was “inactive” throughout.

For the compound `CC(=O)O[C@@H]1C[C@]2(C)[C@@]3(CCC4[C@@]5(C)CC[C@H](O[C@@H]6O[C@H](C(=O)O)[C@@H](O)[C@H](OC7OC(CO)C(O)C(O)[C@H]7O[C@@H]7O[C@@H](C)[C@H](O)[C@@H](O)[C@H]7O[C@@H]7OC[C@](O)(CO)[C@H]7O)[C@H]6OC6OC(CO)C(O)C(O)C6O)C(C)(C)C5CC[C@]42C)OC[C@@]12CCC(C)(C)CC23` (stereo partly specified), the figures for the activity change, negative = cytotoxicity in test [1], in test [2] and in test [3] were 27.9% [at 6.55 µM], -2.25% [at 6.55 µM] and -4.27% [at 6.55 µM], respectively.

On to `COc1ccc(-n2c(SCCCN3C(=O)c4cccc5cccc(c45)C3=O)nnc2-c2ccncc2)cc1`, for which the Potency result in test [1], in test [2] and in test [3] was “inactive” in each case.

As for `O=S1(=O)CCN(Cc2cc(NCC3CCOCC3)c3[nH]c(-c4ccccc4)cc3c2)CC1`, the Potency entry in test [1], in test [2] and in test [3] was “inactive” throughout.

`C=C1C(=O)OC2/C=C(\CO)CC/C=C(\C=O)C(O)C(OC(=O)C(C)CC)C12` (stereo unspecified): the Potency entry in test [1], in test [2] and in test [3] was “inactive” each time.

Take `C=C1CC[C@H]2C(=C)CC[C@H]3C(=C)C(=O)O[C@@H]3[C@@H]12`: the Potency result in test [1], in test [2] and in test [3] was “inactive” in each case.

As for `COc1ccncc1C(=O)NC(=O)Nc1ccc(-c2ccccc2)c(C(F)(F)F)c1`, the Potency result in test [1], in test [2] and in test [3] was “inactive” in each case.

As for `CCOc1ccc(S(=O)(=O)N2CCCCCC2)c2ccccc12`, the Potency result in test [1], in test [2] and in test [3] was “inactive” in each case.

For the compound `O=C(O)CCc1nccc2c1[nH]c1ccccc12`, the Potency entry in test [1], in test [2] and in test [3] was “inactive” throughout.

With `CC(C)=CCCC1(C)C2CCC1(C)C(O)C2` (stereo unspecified), the Potency result in test [1], in test [2] and in test [3] was “inactive” each time.

In the case of `CC(C)CCNc1ncccc1C(=O)N1CCN(Cc2ccccc2)CC1`, the Potency entry in test [1], in test [2] and in test [3] was “inactive” throughout.

For the compound `CC1CCCC(O)CCC/C=C/c2cc(OS(=O)(=O)O)cc(O)c2C(=O)O1` (stereo unspecified), the Potency result in test [1], in test [2] and in test [3] was “inactive” in each case.

With `C/C=C\NC(=O)C1NC(=O)C(CC(N)=O)NC(=O)C(NC(=O)C(=O)C(C)CC)Cc2ccc(O)c(c2)-c2cccc3c2NC(=O)C3(O)C1O` (stereo unspecified), the Potency entry in test [1] and in test [3] was “inactive” in each case. The Potency in test [2] is 4.47 µM (active).

For the compound `Cc1nc2c(C(F)(F)F)cccc2nc1-c1ccc(-c2cccc(S(C)(=O)=O)c2)cc1`, the Potency result in test [1], in test [2] and in test [3] was “inactive” throughout.

With `Cc1cc(C)c(-n2cc(C)c3c(Cl)nc(C)nc32)c(C)c1`, the Potency result in test [1], in test [2] and in test [3] was “inactive” each time.

Take `CC(=O)O[C@H]1C[C@@](O)(C(C)C)[C@@H]2[C@@H](OC(=O)c3ccc(O)cc3)CC(C)=CC[C@@]12C`: the Potency entry in test [1], in test [2] and in test [3] was “inactive” throughout.

`CC(=O)O[C@@H]1CC2C(/C=C(\C)C(=O)[C@@]3(O)C[C@@H](C)[C@H](OC(=O)c4ccccc4)C3/C=C/1C)C2(C)C` (stereo partly specified): the Potency result in test [1], in test [2] and in test [3] was “inactive” each time.
